# Values without a mark were called inactive. For some assays here: Results with a measured potency or affinity are listed apart. Activity calls are given as the source filed them. Unless noted, how the calls were made is not given here.
# Experiments:
# [1] = antimalarial activity against Dd2 strain (AID 2302;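 active means growth inhibition above 50% at the single 2 µM test dose, taken to imply half-maximal potency below 2 µM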;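 further: 0% = DMSO untreated growth and 100% = chloroquine plus artemisinin killed control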); details: P. falciparum Dd2 in RBCs, LDH growth readout, 72 h; at 2 µM; active compounds read high
# [2] = HepG2 cytotoxicity, primary screen, cytotoxicity control for P. falciparum antimalarial project, cell-based, ATP luminescence (AID 2303;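 active means inhibition above 50%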;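 further: 0% = DMSO wells and 100% = digitonin-killed cells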); details: HepG2 viability, 24-48 h, at 10 µM, active compounds read high
# [3] = target: L-lactate dehydrogenase (Plasmodium falciparum (isolate CDC / Honduras)) (UniProt Q27743); assay: PfLDH activity inhibition – cell lysate, 3D7 strain, counter-screen for P. falciparum growth inhibition project (AID 2304);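 further: 0% = vehicle and 100% = reference inhibitor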; details: P. falciparum 3D7 crude extract, LDH APAD/NBT absorbance; at 2 µM; active compounds read high
# [4] = inhibition of 3D7 malaria parasite growth – strain 3D7 (AID 2306);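 further: 0% = DMSO wells and 100% = chloroquine plus artemisinin control wells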; details: P. falciparum 3D7 erythrocytic growth, LDH absorbance, 72 h; at 2 µM; active compounds read high
# [5] = target: Calcium-dependent protein kinase 1 (Plasmodium falciparum (isolate 3D7)) (UniProt P62344); assay: PfCDPK1 kinase inhibitors, biochemical, TCAMS library (AID 1159585; cut-off not given, nearly all actives have IC50 up to about 0.98 µM;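 further: inhibitors leave more ATP so luminescence rises with inhibition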); details: recombinant PfCDPK1, Kinase-Glo ATP depletion luminescence
# [6] = target: Plasmodium falciparum protein kinase 6 (PK6, PF3D7_1337100) (UniProt Q8IDW1); assay: PfPK6 kinase inhibitors, biochemical, TCAMS library (AID 1159586); details: recombinant PfPK6, Kinase-Glo ATP depletion luminescence
# [7] = target: Protein kinase 7 (PK7), Plasmodium falciparum 3D7 (PF3D7_0213400) (UniProt Q7YTF7); assay: inhibition of Plasmodium PK7 catalytic activity – biochemical, TCAMS antimalarial set, Kinase-Glo luminescence (AID 1159587); details: recombinant PfPK7, Kinase-Glo ATP depletion luminescence
# [8] = target: Calcium-dependent protein kinase 4 (Plasmodium falciparum (isolate 3D7)) (UniProt Q8IBS5); assay: PfCDPK4 kinase inhibitors, biochemical, TCAMS library (AID 1159588; cut-off not given, nearly all actives have IC50 up to about 0.91 µM); details: recombinant PfCDPK4, Kinase-Glo ATP depletion luminescence
# Chain of Calcium-dependent protein kinase 4 (Plasmodium falciparum (isolate 3D7)) (Q8IBS5 whole entry, looked up): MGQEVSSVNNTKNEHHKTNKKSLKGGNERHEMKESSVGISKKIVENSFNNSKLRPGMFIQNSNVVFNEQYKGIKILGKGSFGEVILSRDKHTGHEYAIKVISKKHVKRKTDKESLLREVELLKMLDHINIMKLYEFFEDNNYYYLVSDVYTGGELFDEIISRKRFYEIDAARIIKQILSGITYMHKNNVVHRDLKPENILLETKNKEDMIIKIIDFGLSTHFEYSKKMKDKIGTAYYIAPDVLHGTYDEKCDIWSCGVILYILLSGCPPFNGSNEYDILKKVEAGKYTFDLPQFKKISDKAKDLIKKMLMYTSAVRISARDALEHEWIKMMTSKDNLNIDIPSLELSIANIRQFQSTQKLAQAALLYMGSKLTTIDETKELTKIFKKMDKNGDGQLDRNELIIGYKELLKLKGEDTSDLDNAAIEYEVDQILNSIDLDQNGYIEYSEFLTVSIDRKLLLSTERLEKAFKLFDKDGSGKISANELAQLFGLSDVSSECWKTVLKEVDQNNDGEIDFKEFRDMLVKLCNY
# Chain of Plasmodium falciparum protein kinase 6 (PK6, PF3D7_1337100) (Q8IDW1 1-305): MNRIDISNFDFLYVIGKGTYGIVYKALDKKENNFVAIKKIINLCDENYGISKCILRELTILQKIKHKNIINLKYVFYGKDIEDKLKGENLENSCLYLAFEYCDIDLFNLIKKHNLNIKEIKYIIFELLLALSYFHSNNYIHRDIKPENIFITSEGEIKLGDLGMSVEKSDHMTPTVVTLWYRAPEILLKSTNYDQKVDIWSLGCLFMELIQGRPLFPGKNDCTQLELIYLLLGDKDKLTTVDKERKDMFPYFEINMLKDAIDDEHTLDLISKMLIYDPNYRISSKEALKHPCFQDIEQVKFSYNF
# Chain of Protein kinase 7 (PK7), Plasmodium falciparum 3D7 (PF3D7_0213400) (Q7YTF7 1-343): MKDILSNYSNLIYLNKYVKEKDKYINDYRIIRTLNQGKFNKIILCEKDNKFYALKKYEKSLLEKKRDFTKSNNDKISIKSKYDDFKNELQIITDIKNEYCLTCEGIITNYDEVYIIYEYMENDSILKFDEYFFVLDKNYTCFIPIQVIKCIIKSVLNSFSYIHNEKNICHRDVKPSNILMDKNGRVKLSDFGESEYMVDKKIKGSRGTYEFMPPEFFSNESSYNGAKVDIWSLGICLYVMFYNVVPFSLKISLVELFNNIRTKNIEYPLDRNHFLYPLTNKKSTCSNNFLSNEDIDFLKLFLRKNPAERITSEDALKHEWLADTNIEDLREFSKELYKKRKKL
# Chain of Calcium-dependent protein kinase 1 (Plasmodium falciparum (isolate 3D7)) (P62344 whole entry, looked up): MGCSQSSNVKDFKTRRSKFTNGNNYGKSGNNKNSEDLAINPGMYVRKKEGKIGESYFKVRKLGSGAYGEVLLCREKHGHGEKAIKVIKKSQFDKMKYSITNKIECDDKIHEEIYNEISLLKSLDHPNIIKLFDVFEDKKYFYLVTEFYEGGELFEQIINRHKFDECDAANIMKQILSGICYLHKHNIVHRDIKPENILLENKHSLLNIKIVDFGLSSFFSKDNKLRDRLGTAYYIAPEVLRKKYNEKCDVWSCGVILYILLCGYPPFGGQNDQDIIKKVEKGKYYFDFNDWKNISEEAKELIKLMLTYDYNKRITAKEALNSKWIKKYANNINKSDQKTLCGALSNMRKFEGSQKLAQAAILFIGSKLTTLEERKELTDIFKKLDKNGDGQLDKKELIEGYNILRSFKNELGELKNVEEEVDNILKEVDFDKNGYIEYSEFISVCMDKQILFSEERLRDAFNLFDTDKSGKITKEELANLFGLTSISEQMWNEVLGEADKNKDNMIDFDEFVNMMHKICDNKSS
# Chain of L-lactate dehydrogenase (Plasmodium falciparum (isolate CDC / Honduras)) (Q27743 whole entry, looked up): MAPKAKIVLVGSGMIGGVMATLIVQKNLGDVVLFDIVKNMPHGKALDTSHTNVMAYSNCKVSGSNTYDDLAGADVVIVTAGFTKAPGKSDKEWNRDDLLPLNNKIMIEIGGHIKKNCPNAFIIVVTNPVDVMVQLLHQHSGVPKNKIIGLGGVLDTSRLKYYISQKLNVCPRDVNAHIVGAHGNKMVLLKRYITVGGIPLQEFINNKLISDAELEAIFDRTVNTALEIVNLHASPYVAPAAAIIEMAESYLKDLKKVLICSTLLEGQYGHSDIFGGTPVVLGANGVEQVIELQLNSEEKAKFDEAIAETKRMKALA
SMILES,growth inhibition [1],inhibition [2],inhibition [3] [%],growth inhibition [4],outcome [5],outcome [6],outcome [7],outcome [8]
Cc1ccc(NC(=O)c2cc([N+](=O)[O-])ccc2NCc2cccnc2)cc1Cl,58% (active),9%,-5,86% (active),inactive,inactive,inactive,inactive
O=C(Nc1ccc(N2CCN(Cc3c[nH]c4cc(F)ccc34)CC2)cc1)c1ccccc1-c1ccc(C(F)(F)F)cc1,7%,20%,9,85% (active),inactive,inactive,inactive,inactive
Nc1ccc(-c2nc3c(ccc4ccccc43)[nH]2)cc1,51% (active),-21%,-1,84% (active),inactive,inactive,inactive,inactive
CCOC(=O)c1cc(C(=O)NCCCCN2CCC(c3ccc4c(c3OC)CCCC4)CC2)ccc1-c1ccc(C(F)(F)F)cc1,60% (active),100% (active),-3,101% (active),inactive,inactive,inactive,inactive
Cc1cc(C(=O)NCc2ccc(-c3c(C)noc3C)cc2)n(-c2ccccc2)n1,90% (active),4%,3,92% (active),inactive,inactive,inactive,inactive
COc1ccc(C(=O)N2CCC(C(=O)NC(C)c3ccc(-n4ccnc4)cc3)CC2)c2ccccc12 (stereo not given),79% (active),12%,-4,83% (active),inactive,inactive,inactive,inactive
O=S(=O)(c1ccccc1OC(F)(F)F)C1C[C@H]2CC[C@@H](C1)N2S(=O)(=O)c1cccc(C(F)(F)F)c1 (stereo not given in full),99% (active),5%,2,99% (active),inactive,inactive,inactive,inactive
Cc1cc(=O)[nH]c(NC#N)n1,3%,8%,0,99% (active),inactive,inactive,inactive,inactive
CC(C)Cc1cn(-c2nc(-c3nc4ccccc4[nH]3)cs2)c2ccncc12,99% (active),34%,-2,102% (active),inactive,inactive,inactive,inactive
CCNc1cc(C(=O)N[C@@H](Cc2ccccc2)[C@H](O)CNCCc2ccccc2)cc(N2CCCCS2(=O)=O)c1,91% (active),14%,7,98% (active),inactive,inactive,inactive,inactive
C[C@@H](Oc1cc(-n2cnc3cc(SCCN4CCN(C)CC4)ccc32)sc1C(N)=O)c1ccccc1Cl,65% (active),46%,-1,90% (active),inactive,inactive,inactive,inactive
COc1cc2ncnc(Nc3ccc(OCc4ccccc4)c(I)c3)c2cc1OC,62% (active),11%,5,98% (active),inactive,inactive,inactive,inactive
O=C(N[C@H]1CCN(Cc2ccc(OC3CCN(Cc4ccccc4)CC3)c(Br)c2)C1)c1ccc(Cl)c(Cl)c1,30%,55% (active),-1,100% (active),inactive,inactive,inactive,inactive
CCCNc1ccc(-c2cc(C(N)=O)c3[nH]cc(C4CCN(S(=O)(=O)CC)CC4)c3c2)cn1,42%,6%,-1,99% (active),inactive,inactive,inactive,inactive
COc1cc(C2CCCCC2)c(OC)cc1CC1c2cc(O)c(Cl)cc2CCN1C (stereo not given),100% (active),12%,4,100% (active),inactive,inactive,inactive,inactive
CN1CCN=C1c1ccc(NC(=O)Nc2ccc(C3=NCCN3C)cc2)cc1,69% (active),7%,-1,85% (active),inactive,inactive,inactive,inactive
Cc1noc(C)c1-c1cccc(CNCc2cccc(-c3cccc(-c4nc5c(C)cccc5[nH]4)c3)c2)c1,66% (active),15%,4,102% (active),inactive,inactive,inactive,inactive
CC(C)(C)c1ccc(NC(=O)c2cccc(CN3CCCN(Cc4cccc(C#N)c4)CC3)c2)cc1,12%,39%,4,97% (active),inactive,inactive,inactive,inactive
COc1ccc(NC(=O)CSc2nc(-c3ccccc3Cl)ns2)cc1,75% (active),11%,0,96% (active),inactive,inactive,inactive,inactive
O=c1cc(NCCCNC2CCOc3c(I)cc(Cl)cc32)[nH]c2ccccc12 (stereo not given),48%,-10%,-1,96% (active),inactive,inactive,inactive,inactive

SMILES,growth inhibition [1],inhibition [2],inhibition [3] [%],growth inhibition [4],outcome [5],outcome [6],outcome [7],outcome [8]
CN1CCC(N(Cc2ccc(-c3ccc(C(F)(F)F)cc3)cc2)C(=O)Cn2cc(Cc3cnn(C)c3)c(=O)nc2SCc2cccc(F)c2F)CC1,91% (active),68% (active),7,88% (active),inactive,inactive,inactive,inactive
CCCC(=O)Nc1ccc(OCCCN(Cc2ccccc2F)c2ccc(C#N)c(C(F)(F)F)c2)cc1,93% (active),7%,1,89% (active),inactive,inactive,inactive,inactive
C=CCN1C(=O)c2[nH]nc(-c3cc(C)c(C)cc3O)c2C1c1cccc(Br)c1 (stereo not given),82% (active),-14%,-3,90% (active),inactive,inactive,inactive,inactive
O=C(Nc1ccc(Cl)cc1)NC1CCN(CCCCCNC(=O)[C@@H]2C[C@H]2c2ccc(Cl)c(Cl)c2)CC1,18%,51% (active),4,102% (active),inactive,inactive,inactive,inactive
CCN(CC)CCN(Cc1ccc(-c2ccc(C(F)(F)F)cc2)cc1)C(=O)Cn1c(CCc2cccc(F)c2F)nc(=O)c2cc(C)ccc21,43%,19%,0,95% (active),inactive,inactive,inactive,inactive
c1ccc(CCNCc2ccc(-c3cccc(CNc4ccc5ncccc5c4)c3)cc2)cc1,17%,30%,3,91% (active),inactive,inactive,inactive,inactive
Cc1cccc2[nH]c(-c3cccc(-c4cccc(CNCc5cccc(N)c5)c4)c3)nc12,73% (active),14%,1,101% (active),inactive,inactive,inactive,inactive
O=C(Nc1cccc(-c2ccc(-c3nc4ccc(C(F)(F)F)cc4[nH]3)cc2)c1)Nc1ccc(Cl)c(Cl)c1,51% (active),93% (active),-2,100% (active),inactive,inactive,inactive,inactive
N#Cc1ccc(-c2cnc3ccc(NCc4ccc(S(N)(=O)=O)cc4)nn23)cc1,100% (active),7%,5,98% (active),inactive,inactive,inactive,inactive
Oc1ccc2nc(Nc3ccccc3)nc(NCCc3ccccc3)c2c1,100% (active),20%,-6,100% (active),inactive,inactive,inactive,inactive
C#CCCC(=O)Nc1cccc(-c2cccc(-c3nc4ccc(C(F)(F)F)cc4[nH]3)c2)c1,45%,14%,-4,90% (active),inactive,inactive,inactive,inactive
O=C(/C=C/c1ccc(Cl)c(Cl)c1)NCCCCCN1CCC(NC(=O)Nc2cccc(F)c2)CC1,6%,30%,2,100% (active),inactive,inactive,inactive,inactive
CC(C)c1ccc(NC(=O)N[C@H]2CCN(CCCCCNC(=O)/C=C/c3ccc(Cl)c(Cl)c3)C2)cc1,14%,56% (active),7,100% (active),inactive,inactive,inactive,inactive
CN(C)Cc1ccc(-c2cccc(Nc3nccc(NCC(O)c4ccccc4)n3)c2)cc1 (stereo not given),100% (active),74% (active),-1,102% (active),inactive,inactive,inactive,inactive
NC(N)=NN=Cc1ccc2ccc3ccccc3c2c1,89% (active),34%,5,101% (active),inactive,inactive,inactive,inactive
O=C(Nc1ccccc1)N(Cc1cccc(-c2ccc(CNCc3ccc4c(c3)OCO4)cc2)c1)C1CCN(Cc2ccccc2)CC1,82% (active),27%,7,102% (active),inactive,inactive,inactive,inactive
O=C(Nc1ccc(Br)cc1)Nc1ccc(Cn2ncc(N3CCCNCC3)c(Cl)c2=O)cc1,15%,-7%,-1,87% (active),inactive,inactive,inactive,inactive
O=C(Cc1cnc[nH]1)Nc1cccc(-c2ccc(-c3nc4ccccc4[nH]3)cc2)c1,72% (active),7%,-1,99% (active),inactive,inactive,inactive,inactive
Cc1cccc2[nH]c(C3CCN(CC4CCN(C(=O)/C=C/c5ccc(Cl)c(Cl)c5)CC4)CC3)nc12,79% (active),46%,0,100% (active),inactive,inactive,inactive,inactive
O=C(Nc1ccc(Cl)cc1Cl)NC1CCN(CCCCCNC(=O)[C@@H]2C[C@H]2c2ccc(Cl)c(Cl)c2)CC1,30%,67% (active),0,100% (active),inactive,inactive,inactive,inactive

# Source: PubChem BioAssay
